# Test results taken from PubChem BioAssay (NCI).
# The panel holds about 79,000 compounds, 15% with a hit somewhere; the sample as a whole holds those more often. Values without a mark were called inactive. The source made the active and inactive calls. Cut-off read from the data, not from the text of the source: active = growth inhibition above about 70%; inactive = the rest.
# Columns and labels:
# [1] = NCI Yeast Anticancer Drug Screen. Data for the rad52 strain (AID 147);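 note: 0% = growth of vehicle-treated control cultures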; conditions: S. cerevisiae rad52 mutant growth inhibition, active compounds read high
# In short: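 Measured: yeast growth inhibition. System: strain with a defined DNA damage repair alteration. Reference: vehicle-treated control cultures.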
# [2] = NCI Yeast Anticancer Drug Screen. Data for the rad50EPP+ strain (AID 151);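 note: 0% = growth of vehicle-treated control cultures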; conditions: S. cerevisiae rad50 mutant strain, active compounds read high
# In short: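 One strain with a rad50 alteration (rad50EPP+) was compound-treated, its growth then compared to that of vehicle controls.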
# [3] = NCI Yeast Anticancer Drug Screen. Data for the mgt1 strain (AID 153); conditions: S. cerevisiae mgt1 mutant growth inhibition, active compounds read high
# In short: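 After exposure of the mgt1 yeast mutant to compound, growth was measured and reported as inhibition compared with vehicle controls.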
# [4] = NCI Yeast Anticancer Drug Screen. Data for the rad50 strain (AID 155);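 note: 0% = growth of vehicle-only cultures of the same strain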; conditions: S. cerevisiae rad50 strain growth inhibition, active compounds read high
# In short: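 Vehicle-treated cultures provide the reference for the growth inhibition reported for compound-exposed, repair-deficient yeast.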
# [5] = NCI Yeast Anticancer Drug Screen. Data for the mec2-1 strain (AID 157); conditions: S. cerevisiae mec2-1 strain, active compounds read high
# In short: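 Test agents were screened against the mec2-1 yeast strain, with defined DNA repair or cell cycle alteration. Growth was scored as inhibition against vehicle-only controls.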
# [6] = NCI Yeast Anticancer Drug Screen. Data for the rad14 strain (AID 159);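 note: 0% = growth of vehicle-treated control cultures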; conditions: S. cerevisiae rad14 strain growth inhibition, active compounds read high
# In short: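 Inhibition of growth is reported for a repair-deficient yeast mutant following compound treatment, calculated relative to cultures that received vehicle.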
# [7] = NCI Yeast Anticancer Drug Screen. Data for the sgs1 mgt1 strain (AID 161);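 note: 0% = growth of cultures given vehicle only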; conditions: S. cerevisiae sgs1 mgt1 strain, active compounds read high
# In short: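 Read-out: growth inhibition vs vehicle controls. Cells: mutant yeast strain deficient in DNA damage repair.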
# [8] = NCI Yeast Anticancer Drug Screen. Data for the CLN2oe strain (AID 163);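 note: 0% = growth of vehicle-only control cultures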; conditions: S. cerevisiae CLN2oe strain, active compounds read high
# In short: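 Here, growth inhibition in a cell-cycle-altered yeast strain after compound exposure was quantified against vehicle control growth.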
# [9] = NCI Yeast Anticancer Drug Screen. Data for the cln2 rad14 strain (AID 165);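 note: 0% = growth equal to vehicle treated cultures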; conditions: S. cerevisiae cln2 rad14 strain, active compounds read high
# In short: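 Growth of compound-exposed yeast (cln2 rad14 genotype) measured and expressed as inhibition relative to vehicle.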
# [10] = NCI Yeast Anticancer Drug Screen. Data for the bub3 strain (AID 167); conditions: S. cerevisiae bub3 mutant strain, active compounds read high
# In short: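 Mutant yeast screening strain plus compound; vehicle-treated cultures serve as the 0% inhibition reference.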
# [11] = NCI Yeast Anticancer Drug Screen. Data for the wt2 strain (AID 169); conditions: S. cerevisiae wt2 strain growth inhibition, active compounds read high
# In short: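 Genetically defined yeast strains from a DNA-repair/cell-cycle panel were used. Compound-exposed yeast growth was measured, and the inhibition was calculated relative to vehicle treatment.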
# [12] = NCI Yeast Anticancer Drug Screen. Data for the mlh1 strain (AID 171);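 note: 0% = growth of vehicle-treated control cultures of the same strain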; conditions: S. cerevisiae mlh1 strain growth inhibition, active compounds read high
# In short: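 Here the genetically defined yeast mutant is grown with each compound, and the extent to which its growth falls below that of vehicle-exposed cells is reported.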
# [13] = NCI Yeast Anticancer Drug Screen. Data for the sgs1 strain (AID 173);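 note: 0% = growth of vehicle-only control cultures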; conditions: S. cerevisiae sgs1 mutant, active compounds read high
# In short: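 Relative growth inhibition, referenced to vehicle, was determined in a yeast strain with a defined alteration affecting DNA damage repair or cell cycle control after compound exposure.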
# [14] = NCI Yeast Anticancer Drug Screen. Data for the mlh1 rad18 strain (AID 175); conditions: S. cerevisiae mlh1 rad18 strain growth inhibition, active compounds read high
# In short: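 In this whole-cell yeast screen, a strain with altered DNA damage repair is challenged with compound, and its growth is measured against matched vehicle-treated controls.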
# [15] = at 5.0 µM (retest, dose inferred, filed as 0.5)
# [16] = at 50.0 µM (retest, dose inferred, filed as 5.0)
smiles,measurement,setting,value
COc1ccc(/C=C2\SC(=S)N(/C=C3\C(=O)N(c4ccccc4)N=C3C)C2=O)cc1OC,growth inhibition,[1]; at 1.2 µM,3%
same,growth inhibition,[1]; at 3.7 µM,8%
same,growth inhibition,[1]; at 11.0 µM,25%
same,growth inhibition,[1]; at 33.0 µM,64%
same,growth inhibition,[1]; at 100.0 µM,77% (active)
same,growth inhibition,[2]; at 1.2 µM,-1%
same,growth inhibition,[2]; at 3.7 µM,6%
same,growth inhibition,[2]; at 11.0 µM,24%
same,growth inhibition,[2]; at 33.0 µM,55%
same,growth inhibition,[2]; at 100.0 µM,58%
same,growth inhibition,[3]; at 1.2 µM,1%
same,growth inhibition,[3]; at 3.7 µM,3%
same,growth inhibition,[3]; at 11.0 µM,27%
same,growth inhibition,[3]; at 33.0 µM,79% (active)
same,growth inhibition,[3]; at 100.0 µM,89% (active)
same,growth inhibition,[4]; at 1.2 µM,-5%
same,growth inhibition,[4]; at 3.7 µM,-10%
same,growth inhibition,[4]; [15],5%
same,growth inhibition,[4]; at 11.0 µM,9%
same,growth inhibition,[4]; at 33.0 µM,61%
same,growth inhibition,[4]; [16],51%
same,growth inhibition,[4]; at 50.0 µM,63.4%
same,growth inhibition,[4]; at 100.0 µM,71% (active)
same,growth inhibition,[5]; at 1.2 µM,3%
same,growth inhibition,[5]; at 3.7 µM,4%
same,growth inhibition,[5]; [15],-7%
same,growth inhibition,[5]; at 11.0 µM,18%
same,growth inhibition,[5]; at 33.0 µM,65%
same,growth inhibition,[5]; [16],52%
same,growth inhibition,[5]; at 50.0 µM,73.2% (active)
same,growth inhibition,[5]; at 100.0 µM,80% (active)
same,growth inhibition,[6]; at 1.2 µM,3%
same,growth inhibition,[6]; at 3.7 µM,4%
same,growth inhibition,[6]; at 11.0 µM,26%
same,growth inhibition,[6]; at 33.0 µM,66%
same,growth inhibition,[6]; at 100.0 µM,74% (active)
same,growth inhibition,[7]; [15],-4%
same,growth inhibition,[7]; [16],83% (active)
same,growth inhibition,[7]; at 50.0 µM,79.2% (active)
same,growth inhibition,[8]; at 1.2 µM,-18%
same,growth inhibition,[8]; at 3.7 µM,-9%
same,growth inhibition,[8]; at 11.0 µM,3%
same,growth inhibition,[8]; at 33.0 µM,58%
same,growth inhibition,[8]; at 100.0 µM,71% (active)
same,growth inhibition,[9]; [15],-5%
same,growth inhibition,[9]; [16],61%
same,growth inhibition,[9]; at 50.0 µM,50.8%
same,growth inhibition,[10]; at 1.2 µM,-2%
same,growth inhibition,[10]; at 3.7 µM,0%
same,growth inhibition,[10]; [15],5%
same,growth inhibition,[10]; at 11.0 µM,11%
same,growth inhibition,[10]; at 33.0 µM,42%
same,growth inhibition,[10]; [16],17%
same,growth inhibition,[10]; at 50.0 µM,67.6%
same,growth inhibition,[10]; at 100.0 µM,65%
same,growth inhibition,[11]; at 1.2 µM,-2%
same,growth inhibition,[11]; at 3.7 µM,2%
same,growth inhibition,[11]; at 11.0 µM,26%
same,growth inhibition,[11]; at 33.0 µM,82% (active)
same,growth inhibition,[11]; at 100.0 µM,89% (active)
same,growth inhibition,[12]; at 1.2 µM,0%
same,growth inhibition,[12]; at 3.7 µM,3%
same,growth inhibition,[12]; at 11.0 µM,25%
same,growth inhibition,[12]; at 33.0 µM,81% (active)
same,growth inhibition,[12]; at 100.0 µM,88% (active)
same,growth inhibition,[13]; at 1.2 µM,4%
same,growth inhibition,[13]; at 3.7 µM,15%
same,growth inhibition,[13]; at 11.0 µM,42%
same,growth inhibition,[13]; at 33.0 µM,86% (active)
same,growth inhibition,[13]; at 100.0 µM,90% (active)
same,growth inhibition,[14]; [15],7%
same,growth inhibition,[14]; [16],67%
same,growth inhibition,[14]; at 50.0 µM,76.2% (active)
